According to PubChem BioAssay (NCI):
About 79,000 compounds went through this panel and 15% of them were active in at least one assay; those are over-represented in the sample as a whole. A number with no mark means an inactive call. Calls of active or inactive are those of the source. No stated cut-off is given here; in the data, active means growth inhibition above about 70%; inactive means the rest.

Key:
[1] = NCI Yeast Anticancer Drug Screen. Data for the rad50 strain (AID 155);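 further: 0% = growth of vehicle-only cultures of the same strain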; settings: S. cerevisiae rad50 strain growth inhibition; at 50.0 µM; hits give high values
Summary of the method: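 Yeast carrying a defined DNA repair defect were exposed to test compounds, and growth was compared with vehicle-treated controls to give percent inhibition.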

[2] = NCI Yeast Anticancer Drug Screen. Data for the mec2-1 strain (AID 157); settings: S. cerevisiae mec2-1 strain, at 50.0 µM, hits give high values
Summary of the method: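 Yeast mec2-1 mutant treated with compound. Readout: growth inhibition vs vehicle controls.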

[3] = NCI Yeast Anticancer Drug Screen. Data for the sgs1 mgt1 strain (AID 161);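 further: 0% = growth of cultures given vehicle only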; settings: S. cerevisiae sgs1 mgt1 strain, at 50.0 µM, hits give high values
Summary of the method: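 Inhibition of yeast growth, normalised to vehicle-treated controls, is reported for a strain bearing genetic alterations in DNA damage repair.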

[4] = NCI Yeast Anticancer Drug Screen. Data for the cln2 rad14 strain (AID 165);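 further: 0% = growth equal to vehicle treated cultures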; settings: S. cerevisiae cln2 rad14 strain, at 50.0 µM, hits give high values
Summary of the method: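 cln2 rad14 yeast strain; compound exposure; growth inhibition read vs vehicle controls.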

[5] = NCI Yeast Anticancer Drug Screen. Data for the bub3 strain (AID 167); settings: S. cerevisiae bub3 mutant strain, at 50.0 µM, hits give high values
Summary of the method: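 Compounds were applied to a genetically altered yeast strain carrying a cell-cycle control defect. Growth inhibition was scored against vehicle-treated controls.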

[6] = NCI Yeast Anticancer Drug Screen. Data for the mlh1 rad18 strain (AID 175); settings: S. cerevisiae mlh1 rad18 strain growth inhibition; at 50.0 µM; hits give high values
Summary of the method: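 Yeast w/ defined DNA-repair lesions; compound exposure; growth vs vehicle controls → % inhibition.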

| Structure (SMILES) | growth inhibition [1] | growth inhibition [2] | growth inhibition [3] | growth inhibition [4] | growth inhibition [5] | growth inhibition [6] |
| --- | --- | --- | --- | --- | --- | --- |
| CC(C)c1nnc(NC(=O)CSC(=S)N2CCOCC2)s1 | -23.9% | -18.1% | -5.95% | -51.9% | -16.6% | -2.25% |
| O=c1c(O)c(-c2cccnc2)oc2ccc(Cl)cc12 | -2.1% | 17.8% | 12.8% | 21.6% | 16.7% | 0.4% |
| O=C(/C=C/C(=O)c1ccc(O)cc1)Oc1ccccc1 | 33.1% | -3.75% | 1.1% | -15.3% | 12.9% | 18.1% |
| N/C(=N\Cl)C(Cl)(Cl)Cl | -17.9% | -16.5% | 6.25% | -26.6% | 2.1% | -21.4% |
| COc1nc(OC)c2cnn(-c3ccc(Cl)cc3)c2n1 | -10.5% | -4.6% | -6.45% | -3% | 3.7% | -7.35% |
| CC(=O)COc1ccccc1-c1ccccc1 | 5.4% | 8.55% | 4.9% | -34.8% | 8.6% | -14.7% |
| Cc1cc(-n2nnc(C(=O)O)c2-c2ccccc2)c2ccc(Cl)cc2n1 | -19.1% | -4.35% | -12.1% | -35% | -8.9% | 4.1% |
| O=C(O)C1CC1Br (stereo not drawn) | 9.15% | -15.3% | -3.65% | -14.4% | 2.45% | 5.8% |
| CN1CCc2c1nc(-c1ccc([N+](=O)[O-])cc1)c1c2N(C)CC1 | 13.2% | 0.7% | 2.8% | 6.85% | 10.8% | 9.95% |
| NNC(=O)c1ccccc1O | 36% | 14.4% | 15.5% | -12.3% | 13.4% | 62% |
| N#CC(C#N)=NNc1ccc2cn[nH]c2c1 | -11.1% | 28.2% | 2.7% | -21.1% | -39.5% | -1.95% |
| CC(C)OC1CC1 | 4.65% | -10.6% | -10.5% | 4.9% | 11.7% | -21% |
| Clc1ccccc1C(N1CCCCC1)N1CCCCC1 | 27.9% | 13.2% | 19.4% | 13.5% | 28% | 28.1% |
| CN(CCO)c1nc(N)cc(=O)[nH]1 | -17.7% | 12.5% | -10.9% | 4.5% | -10.9% | -8.45% |
| C=C1C2CC(OC(C)=O)C3(C)C(c4ccoc4)OC(=O)[C@@H](O)[C@]13OC1C[C@H](OC(C)=O)C(C)(C)[C@H](C(O)C(=O)OC)[C@]12C (stereo partly drawn) | -11.8% | -34.4% | 2.4% | 3.45% | -8.1% | 0.25% |
| CC(=O)c1cccc(NC(=O)c2c(Br)c(Br)c(Br)c(Br)c2C(=O)O)c1 | -7.25% | -12.6% | 2.95% | 0.2% | -0.25% | -3.1% |
| Cc1cc(C(C)(C)C)cc(Cc2cc(C(C)(C)C)cc(Cc3cc(C(C)(C)C)cc(C)c3O)c2O)c1O | -25.8% | -4.75% | -43.3% | -13.3% | -0.6% | -24% |
| CC1=C2C(C)CC3OC(=O)C(C)C3C(O)C2CC1=O (stereo not drawn) | 5.8% | -7.5% | 1.2% | -40.8% | -8% | -5.75% |
| CCOC(=O)C12CCCCC1=CC1(CC2)SCCS1 (stereo not drawn) | -0.45% | -9.95% | -30.5% | -1.35% | 4.55% | -15.6% |

| Structure (SMILES) | growth inhibition [1] | growth inhibition [2] | growth inhibition [3] | growth inhibition [4] | growth inhibition [5] | growth inhibition [6] |
| --- | --- | --- | --- | --- | --- | --- |
| CCN(CC)C(N)=Nc1cc2ccccc2c2ccccc12 | -16.5% | -22.8% | -16.9% | -45.5% | 8.55% | 5.25% |
| CCOC(=O)CC(C)C(Br)(C(=O)OCC)C(=O)OCC (stereo not drawn) | 47.5% | 93.5% (active) | 89.4% (active) | 20.5% | 93.4% (active) | 95.4% (active) |
| CCC1(C)N=C(C(N)=O)c2ncn(N=C(C)C)c2N1 (stereo not drawn) | -15.8% | -30.2% | -24.3% | 14.2% | -10.5% | -16.6% |
| NNC(=O)c1ccccc1Cl | -11.2% | -21.1% | -11.9% | 0.4% | -3.8% | -25.9% |
| O=[N+]([O-])c1ccc(P(=O)(O)c2ccc([N+](=O)[O-])cc2)cc1 | 15% | 17.6% | 23.6% | -25.9% | -11% | 34.7% |
| O=C1OCCc2c1[nH]c1ccccc21 | 12.9% | 10.7% | 5.65% | 22.9% | 13.5% | 17.6% |
| CNC(=O)c1cc(OC)ccc1O | -25.9% | -9.7% | -4.3% | -32.3% | -3.6% | 12.4% |
| Cc1cc(C)nc(C)c1 | -22.2% | -15.1% | -14.2% | -11.1% | -3.4% | 23.9% |
| c1ccc(-c2coc(-c3ccccc3)c2)cc1 | -16.2% | -11.8% | -17.6% | -12.2% | -9.35% | -1.9% |
| CCN(CC)CC1(CC)COC(c2ccccc2)(c2ccccc2)OC1 | -3.3% | -21.4% | -18.6% | -26.3% | -14.2% | -34.5% |
| NC1=NC=N/C(=N\c2ccccn2)C1N (stereo not drawn) | -13.3% | -9.95% | -5.4% | -32.2% | -11.2% | -8.6% |
| OCCN(CCO)c1ncnc2c1ncn2CCc1ccccc1 | 13.6% | -0.25% | 16.2% | -16% | 4.1% | -2.25% |
| CCC/C=N\NS(=O)(=O)c1ccc(NC(C)=O)cc1 | 4.65% | -28.4% | 11.6% | 12.6% | -43.7% | 27.2% |
| CC(=Nc1ccc(Cl)c(Cl)c1)c1ccncc1 | -31.9% | -10.1% | -58% | -31.6% | 2.1% | -35.1% |
| C/C(=N/O)c1c[n+]([O-])ccn1 | -3.9% | -3.15% | -7.9% | -31.2% | 4.7% | -0.5% |
| COc1cc([N+](=O)[O-])ccc1NC(=O)Nc1ccc(Cl)cc1[N+](=O)[O-] | -4.8% | 28.1% | 24.6% | -12.6% | 29.4% | 27.1% |
| Nc1ncnc2c1cnn2-c1ccc(Cl)cc1 | 42% | 9.15% | 62.6% | -7.2% | 23.8% | 48% |
| CC1=C(C(=O)NNC(=O)c2ccccc2)CC(C(=O)NNC(=O)c2ccccc2)=C(C)N1 | -24.3% | 14.5% | 1.85% | -34.6% | -13.2% | -28.6% |
| Cc1nc2c(=O)[nH]c(=O)[nH]c2[nH]c1=O | -20.4% | -12.2% | -24.6% | -50.5% | 2.55% | -16.4% |
